These results are taken from PubChem BioAssay (NCI).

A short description of assay [1]: NCI Yeast Anticancer Drug Screen. Data for the rad50 strain (AID 155).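 Note: 0% = growth of vehicle-only cultures of the same strain.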 As to conditions: S. cerevisiae rad50 strain growth inhibition; at 50.0 µM; stronger effect = higher value. In a few lines:
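Relative growth inhibition (compound vs vehicle) was measured in yeast with a defined repair-gene alteration.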

Assay [2] is described as follows: NCI Yeast Anticancer Drug Screen. Data for the mec2-1 strain (AID 157). The conditions noted are these: S. cerevisiae mec2-1 strain, at 50.0 µM, stronger effect = higher value. In a few lines: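 Growth inhibition is read against vehicle-treated controls after compound exposure of the mec2-1 yeast strain, which is defective in DNA damage repair or cell cycle control.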
A short description of assay [3]: NCI Yeast Anticancer Drug Screen. Data for the sgs1 mgt1 strain (AID 161).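 Note: 0% = growth of cultures given vehicle only.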 As to conditions: S. cerevisiae sgs1 mgt1 strain, at 50.0 µM, stronger effect = higher value. In a few lines:
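Growth of a repair-deficient yeast mutant was monitored after compound treatment and expressed as inhibition relative to vehicle-treated cultures.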

Assay [4] can be described thus: NCI Yeast Anticancer Drug Screen. Data for the cln2 rad14 strain (AID 165).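 Note: 0% = growth equal to vehicle treated cultures.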 As to conditions: S. cerevisiae cln2 rad14 strain, at 50.0 µM, stronger effect = higher value. In a few lines: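 Growth inhibition, relative to vehicle-treated controls, is the read-out. The test organism is a yeast strain with defined genetic alterations, cln2 rad14.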
Assay [5] can be described thus: NCI Yeast Anticancer Drug Screen. Data for the bub3 strain (AID 167). As to conditions: S. cerevisiae bub3 mutant strain, at 50.0 µM, stronger effect = higher value. In a few lines: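 Screening used yeast with an engineered genetic alteration affecting cell cycle control. Compound-exposed cultures were compared with vehicle cultures, and reduced growth was taken as inhibition.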

Assay [6] in a line: NCI Yeast Anticancer Drug Screen. Data for the mlh1 rad18 strain (AID 175). The conditions noted are these: S. cerevisiae mlh1 rad18 strain growth inhibition; at 50.0 µM; stronger effect = higher value. In a few lines:
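Cells of a genetically altered yeast strain, deficient in DNA damage repair, were treated with compound. Their growth was then compared with that of vehicle-treated cultures to give inhibition.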

About 79,000 compounds went through this panel and 15% of them were active in at least one assay; those are over-represented in the sample as a whole. A number with no mark means an inactive call. Activity calls are given as the source filed them. Cut-off read from the data, not from the text of the source: active = growth inhibition above about 70%; inactive = the rest.

In the case of `CC(=O)OCC1OC(n2c(C)c(C(C)=O)c(-c3ccc(Cl)cc3)c(C#N)c2=S)C(OC(C)=O)C(OC(C)=O)C1OC(C)=O` (configuration not stated), the growth inhibition in assay [1] is -37.9%; in assay [2], -9.55%; in assay [3] it was -2.1%; in assay [4], 12.2%; in assay [5], 9.15%; in assay [6], -2.65%.

`CCC(C)NC(=O)c1ccccc1C` (configuration not stated): the growth inhibition was 6.25% in assay [1]; -2.75% in assay [2]; -3.2% in assay [3]; -10.2% in assay [4]; 8.15% in assay [5]; -0.2% in assay [6].

On to `O=C(O)/C=C/c1ccc(O)c(O)c1`, for which the growth inhibition in assay [1] was 18.3%; in assay [2], -7.15%; in assay [3] it was 0.5%; in assay [4], 9.9%; in assay [5], 7.25%; in assay [6], 7.65%.

Regarding `CCN(CC)CCN(N)CCN(CC)CC`, the growth inhibition in assay [1] is 20.6%; in assay [2], -24.8%; in assay [3], -1.2%; in assay [4], -1.5%; in assay [5], -44.2%; in assay [6] it was -17.2%.

`CC(=O)NCC(=O)c1ccccc1`: the growth inhibition was 12.5% in assay [1]; -2.4% in assay [2]; 3.75% in assay [3]; -7.1% in assay [4]; -6.35% in assay [5]; 9.5% in assay [6].

As to `O=CC(O)C(O)C(O)C(O)COC(=S)OCC(O)C(O)C(O)C(O)C=O` (configuration not stated) (tested in a mixture with another compound), the growth inhibition was -4.35% in assay [1]; -10.1% in assay [2]; -2.85% in assay [3]; -3.1% in assay [4]; 6.05% in assay [5]; -4.25% in assay [6].

Regarding `O=C1CCCCC1CO` (configuration not stated), the growth inhibition in assay [1] was -0.1%; in assay [2] it was 1.5%; in assay [3], -0.65%; in assay [4], -5.5%; in assay [5] it was 1.4%; in assay [6], 2.3%.

As to `CCN(CC)CC(Oc1ccccc1)C(=O)c1ccccc1` (configuration not stated), the growth inhibition in assay [1] was -10.2%; in assay [2], -15.7%; in assay [3], 4.75%; in assay [4] it was -30.1%; in assay [5], -11.4%; in assay [6] it was -7.4%.

On to `NC(=O)c1ccc(C(F)(F)F)cc1O`, for which the growth inhibition in assay [1] was 7.6%; in assay [2] it was 12.6%; in assay [3] it was -4.65%; in assay [4], -21.4%; in assay [5], 1.2%; in assay [6], 10%.

Take `N=C1C(O)=CC(=O)C(O)=C1C(=O)O`: the growth inhibition in assay [1] is -9.1%; in assay [2], 3.9%; in assay [3] it was 0%; in assay [4] it was 1.95%; in assay [5], -13%; in assay [6] it was 3.7%.

Consider `CC(=O)NCc1cc([N+](=O)[O-])ccc1O`, for which the growth inhibition is 11.6% in assay [1]; 2.55% in assay [2]; -0.8% in assay [3]; -6.2% in assay [4]; -3.55% in assay [5]; 5.05% in assay [6].

With `NC(=O)C(Cc1ccccc1)c1ccccc1` (configuration not stated), the growth inhibition in assay [1] was -12.2%; in assay [2], -15.2%; in assay [3], -7.55%; in assay [4], -23%; in assay [5], -16.6%; in assay [6], 18.4%.

Turning to `CCC(CC)COC(=O)CC(C)=O`, the growth inhibition in assay [1] is 18.2%; in assay [2], 52.9%; in assay [3], 6.9%; in assay [4], 86.8% (active); in assay [5], 28.2%; in assay [6] it was 33.4%.

On to `FC1(F)ON2CCc3ccccc3C2[C@H]1c1ccccc1` (some centres not stated), for which the growth inhibition is 13.3% in assay [1]; 14.7% in assay [2]; 10.2% in assay [3]; 10% in assay [4]; 22.4% in assay [5]; -50% in assay [6].

`CCOC(=O)/C(=C\c1ccccc1Cl)C(C)=O`: the growth inhibition in assay [1] was 99.3% (active); in assay [2] it was 98.8% (active); in assay [3] it was 99.5% (active); in assay [4], 98.5% (active); in assay [5], 98.8% (active); in assay [6], 99.5% (active).

With `Nc1[nH][nH]c(=O)c1N=Nc1ccccc1`, the growth inhibition in assay [1] was -7.75%; in assay [2] it was -8.95%; in assay [3], -1.15%; in assay [4], -6.6%; in assay [5], 8.4%; in assay [6], 5.15%.

On to `CC1=C(CN(CC(=O)O)CC(=O)O)C(=O)C(C(C)C)=C/C1=C(\c1ccccc1S(=O)(=O)O)c1cc(C(C)C)c(O)c(CN(CC(=O)O)CC(=O)O)c1C`, for which the growth inhibition in assay [1] is -3.55%; in assay [2], -24.8%; in assay [3] it was 11.4%; in assay [4] it was 4.2%; in assay [5] it was 0.75%; in assay [6], -8.7%.

In the case of `COc1cc(O)c(O)cc1C(C)(C)C`, the growth inhibition in assay [1] was 35.9%; in assay [2], 24.6%; in assay [3], 45.4%; in assay [4], -11.7%; in assay [5] it was 36.5%; in assay [6], -1.25%.

Take `COC(=O)c1nnn(CCc2c[nH]c3ccccc23)c1C(=O)OC`: the growth inhibition is -10.8% in assay [1]; 4% in assay [2]; -11.3% in assay [3]; -11.6% in assay [4]; 19.8% in assay [5]; -24.7% in assay [6].

As to `CC#CCOC(=O)c1ccccc1OC(C)=O`, the growth inhibition was 27.8% in assay [1]; -1.75% in assay [2]; 23.9% in assay [3]; 9.7% in assay [4]; 26.9% in assay [5]; 19.1% in assay [6].

With `OCC(O)Cn1cnc2c(NO)ncnc21` (configuration not stated), the growth inhibition was -18.2% in assay [1]; -20.8% in assay [2]; -8% in assay [3]; -15.2% in assay [4]; 4.85% in assay [5]; 11.1% in assay [6].

Consider `COC(=O)[C@]1(C)CCCn2c(=O)n(-c3ccccc3)c(=O)n21`, for which the growth inhibition is 13.9% in assay [1]; 11.3% in assay [2]; -6.65% in assay [3]; 9.75% in assay [4]; 13.8% in assay [5]; -21.6% in assay [6].
